Assay outcomes as filed in PubChem BioAssay.
FECH block = inhibitors of human ferrochelatase | P22830 | purified FECH, Ni-mesoporphyrin absorbance 550 nm | calls only at 10 µM (by protocol) | hit rate 3.3% among 20,000 | AID 1671448;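 active = enzyme reaction rate more than 3 SD below the solvent-only control wells on the same plate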;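 also: lower slope than DMSO wells means FECH inhibition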
Target sequence (P22830 whole entry, looked up): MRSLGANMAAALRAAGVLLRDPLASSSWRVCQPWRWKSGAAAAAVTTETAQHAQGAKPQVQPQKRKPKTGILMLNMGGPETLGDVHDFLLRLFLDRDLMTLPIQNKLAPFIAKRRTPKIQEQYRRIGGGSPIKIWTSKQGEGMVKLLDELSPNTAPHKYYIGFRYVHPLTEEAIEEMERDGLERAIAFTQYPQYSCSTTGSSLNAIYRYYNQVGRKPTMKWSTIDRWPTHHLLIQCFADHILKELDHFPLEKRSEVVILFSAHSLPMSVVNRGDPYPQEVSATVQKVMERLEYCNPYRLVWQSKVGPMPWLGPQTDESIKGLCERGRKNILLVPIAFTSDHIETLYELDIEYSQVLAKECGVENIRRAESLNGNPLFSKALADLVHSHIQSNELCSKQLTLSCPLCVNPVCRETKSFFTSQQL
An asterisk follows results filed as active. This excerpt belongs to a sample that is enriched for hits.

For O=S(=O)(Nc1nc2n(n1)C(c1ccccc1)C=C(c1ccccc1)N2)c1ccc(Cl)cc1 (stereo not drawn) the results were FECH block inactive.
Screening CCOCc1nccc(-c2cc(C(=O)O)ccn2)n1 returned FECH block active.
For Cc1cc(C2CCC2)nc(NCC(C)(C)N2CCOCC2)n1 the results were FECH block inactive.
`COc1cccc(N2C(=O)N(Cc3ccc(C(C)(C)C)cc3)c3ccccc3S2(=O)=O)c1` gave FECH block inactive.
For Cc1ccccc1-c1nc2nc(CNc3ccc(Cl)cc3)cc(=O)n2[nH]1 the results were FECH block active.
Cc1ccc(NCc2cc(=O)n3[nH]c(NCc4ccc(F)cc4)nc3n2)cc1Cl was read as FECH block inactive.
`CN(C)C(=O)c1ccc2c(c1)N(CC(N)=O)C(=O)C1CCCCN21` (stereo not drawn) gave FECH block inactive.
`COc1cccc(NC(=O)CN2CCCN(Cc3cccc(F)c3)S2(=O)=O)c1` gave FECH block inactive.
Cc1ccc(C2=CC(c3ccccc3Cl)n3nc(NC(=O)c4cccc(C)c4)nc3N2)cc1 (stereo not drawn) was read as FECH block inactive.
Screening Cc1ccc(N(Cc2nc3nc(C)cc(C)n3n2)C(=O)c2ccco2)cc1 returned FECH block inactive.
Cc1cccc(-c2nc3nc(CN4CCC(C)CC4)cc(=O)n3[nH]2)c1 was read as FECH block inactive.
Cc1ccc(Cl)cc1NCc1cc(=O)n2[nH]c(NCc3ccccc3)nc2n1 was read as FECH block active.
Screening CCOC(=O)c1c(NC(=O)c2ccco2)sc2c1CCN(C(C)C)C2 returned FECH block inactive.
For Cc1ccc(C2=CC(c3ccc(C)cc3)n3nc(NS(=O)(=O)c4ccc(C)cc4)nc3N2)cc1 (stereo not drawn) the results were FECH block active.
CCCc1ccc(C(=O)N2CCCC(N(C)C)CC2)cc1 (stereo not drawn) was read as FECH block inactive.
Screening Nc1nnc(CCCNC(=O)CC2CCc3ccccc32)s1 (stereo not drawn) returned FECH block inactive.
CNC(=O)c1ccc(Cn2c(=O)c3cc(OC)c(OC)cc3n(CC(=O)Nc3ccccc3)c2=O)cc1 was read as FECH block inactive.
`O=C(Nc1nc2c(s1)CCCC2)c1cccc(CN2CC[C@H](O)C2)c1` gave FECH block inactive.
Screening COc1ccc(CC(=O)NCCn2c(-c3ccccc3)nc3cccnc32)c(Cl)c1 returned FECH block inactive.
For CCC(CC)C(=O)Nc1cc(C)nn1-c1ncnc2c1cnn2-c1cccc(Cl)c1 the results were FECH block active.
For Cc1cccc(CN2CCN(CC(=O)Nc3cc(C)ccc3C)S2(=O)=O)c1 the results were FECH block active.
`COc1ccc(-c2ccc(=O)[nH]n2)cc1S(=O)(=O)Nc1ccc(C)cc1C` gave FECH block inactive.
`CCOc1ccccc1C(=O)N1C[C@@H](N)C[C@H]1C(=O)NC` gave FECH block inactive.
For CC(=O)c1cccc(-c2ccnc3[nH]ccc23)c1 the results were FECH block active.
For COc1cccc(-n2cc(CN(C)C(=O)Nc3nc(C)ns3)cn2)c1 the results were FECH block inactive.
For COc1ccccc1C(=O)Nc1cccc(OCc2cc(=O)n3cc(Cl)ccc3n2)c1 the results were FECH block active.
COC(=O)c1ccc(NC(=O)CN2CCN(Cc3c(C)cc(C)cc3C)S2(=O)=O)cc1 was read as FECH block inactive.
`Cc1ccc(Nc2nc(N3CCCCC3)nc3c2cnn3-c2ccccc2)cc1C` gave FECH block inactive.
Screening CCCc1c(C)nc2ncnn2c1Sc1ccc(NC(=O)c2ccccc2OCC)cc1 returned FECH block active.
`Cc1cccc(S(=O)(=O)NCc2nc3cccnc3n2Cc2ccccc2)c1` gave FECH block inactive.
`Cc1ccc(C(C(=O)NCCN2CCCOC2=O)N(C)C)cc1` (stereo not drawn) gave FECH block active.
`Cc1ccc(-c2nc3cccnc3n2CCNS(=O)(=O)c2cccc(Cl)c2)cc1` gave FECH block active.
For CCc1cccc(NC(=O)CCC(=O)NCc2ncc[nH]2)c1 the results were FECH block inactive.
For Cc1ccc(CNC(=O)c2[nH]cnc2C(=O)NCCC(C)C)o1 the results were FECH block inactive.
For O=C(c1cccc2ncccc12)N1CC2CC3CC1C[C@@H](C3)C2 the results were FECH block inactive.
Screening COc1cccc(Cn2c(CNC(=O)c3cccc(N(C)C)c3)nc3cccnc32)c1 returned FECH block inactive.
For CCCc1cc(=O)n2[nH]c(CNc3ccccc3OCC)nc2n1 the results were FECH block inactive.
For OCCn1ncc2c1CN(c1ncc(Cl)cn1)C2 the results were FECH block inactive.
For Cc1ccc(-c2cc(N3CCN(S(=O)(=O)c4c(C)noc4C)CC3)ncn2)cc1 the results were FECH block inactive.
For Cc1cc(C)n2nc(CN(C(=O)Cc3ccccc3)c3ccccc3)nc2n1 the results were FECH block active.
CCCc1ccc(CN2CCOCC(CN(C)C)C2)o1 (stereo not drawn) was read as FECH block inactive.
`CCc1c(C)nc2ncnn2c1Sc1ccccc1NC(=O)c1cc(OC)cc(OC)c1` gave FECH block inactive.
O=C(Nc1nc2n(n1)C(c1ccc(F)cc1)C=C(c1ccc(Cl)cc1)N2)c1ccc(F)cc1 (stereo not drawn) was read as FECH block inactive.
`Cc1c(CN2Cc3ncccc3C2=O)oc2ccccc12` gave FECH block inactive.
`CCOc1c(NC2CC2)c(=O)c1=O` gave FECH block inactive.
COc1cccc(-c2cc(N3CCN(S(=O)(=O)c4ccccc4)CC3)ncn2)c1 was read as FECH block active.
Screening CCc1c(C)nc2ncnn2c1Sc1ccc(NC(=O)c2c(OC)cccc2OC)cc1 returned FECH block inactive.
Screening C=C(C)COc1ccc(C(=O)NCC(C)n2cncn2)cc1 (stereo not drawn) returned FECH block inactive.
For CC(C)c1ccc2c(c1)-c1ccccc1S(=O)(=O)N2CC(=O)NCCN1CCOCC1 the results were FECH block inactive.
Screening OC1CCN(c2ccnc(-c3cccc4[nH]ccc34)n2)C1 (stereo not drawn) returned FECH block inactive.
For CSc1nc(-c2ccccc2)c(C#N)c(N2CCC(C(N)=O)CC2)n1 the results were FECH block inactive.
For Cc1cc(C)n(C2CCN(Cc3cnc4c(-c5ccccc5)cnn4c3)C2)n1 (stereo not drawn) the results were FECH block inactive.
`Cc1ccccc1N1C(=O)N(CC(=O)NC2CCCC2)c2ccccc2S1(=O)=O` gave FECH block inactive.
CCOCCCNC(=O)C1CCN(c2ccc(-c3cccc(C)c3)nn2)CC1 was read as FECH block inactive.
Screening CC(=O)c1ccc(NC(=O)CN2CCCN(Cc3ccccc3)S2(=O)=O)cc1 returned FECH block inactive.
For CCCn1ncc(C(=O)N(CC)Cc2noc(C)n2)c1C the results were FECH block inactive.
For CCCC1(C2CCNCC2)NC(=O)N(CCCCF)C1=O (stereo not drawn) the results were FECH block inactive.
`COc1cccc(-c2[nH]ncc2C(=O)N2CCC3(CCNC(=O)CC3)CC2)c1` gave FECH block inactive.
